# Lmaj promast = reduces viability of Leishmania major promastigotes; inhibition, % at 10 µM; resazurin fluorescence viability; actives 9% (n = 200,000); in the data active means inhibition above about 50%;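 further: promastigotes grown with compound for 44 hours at 28 °C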
# m-calpain inh = blocks pig calpain II enzyme activity; purified calpain II, fluorogenic peptide substrate, 30 min; AID 1236; actives 0.37% (n = 220,000); inhibition, % at 16 µM;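 active means inhibition above about 50%, limit read from the data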
# WT yeast gro inh = growth inhibition of WT yeast, mitochondrial fusion screen. inhibition, % at 10 µM. AID 1362. actives 2.1% (n = 190,000). mitochondrial fusion phenotypic screen, WT strain; in the data active means inhibition above about 58%; tested in S. cerevisiae
# Cl transport mod = modulates chloride dependent transport by human KCC2; Q9H2X9; actives 2.2% (n = 190,000); KCC2 cells, thallium flux FluoZin-2 fluorescence; B-score of Tl+ flux slope (higher = more flux/activation; lower = inhibition) at 10 µM;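 active means thallium flux slope and its plate-corrected score both differing from the plate sample mean at a set confidence after two filtering rounds, in either direction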;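 further: slope of fluorescence scaled to starting intensity during 10 to 20 s after thallium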
# ROMK primary = human ROMK K+ channel modulation, primary screen; Tet-inducible ROMK, thallium flux fluorescence; actives lie on both sides; B-score at 10 µM; actives 2% (n = 130,000); AID 1918;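 active means signal ratio slope over the read window, or its plate-corrected B-score, at least 3 SD from the plate mean, either direction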;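 further: B-score of the F/F0 ratio slope over 7 to 12 s after thallium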
# * marks the source's active call; other numbers are inactive results; i = inactive; / = no result given. Sampled rows, rich in hits. Any-hit rate of the full collection: about 12%.
SMILES,Lmaj promast,m-calpain inh,WT yeast gro inh,Cl transport mod,ROMK primary
S=C(NC1CCCC1)N1CCN(C/C=C/c2ccccc2)CC1,81*,-1,16,-3,-0.79
CCN1CCN(C(=O)CCCCCn2c(=O)[nH]c3cc(C(=O)OC)ccc3c2=O)CC1,9,-89,9,0.41,/
CCOC(=O)/C=C1/N(C)c2ccccc2C1(C)C,/,7,/,-0.96,/
COc1ccc(CNc2nc(NCc3ccc(OC)c(OC)c3)n(C(=O)c3cccs3)n2)cc1OC,97*,-89,15,/,-0.97
OC(COCc1ccccc1)CN1CCN(c2ccccc2F)CC1 (stereo not drawn),52*,-23,-19,-0.0028,/
COc1ccc(CCCc2nnc(SCC(=O)Nc3ccc(C)c(C)c3)o2)cc1,4,60*,2,-1.1,-0.033
CC(=O)c1ccc(OCC(O)CN2CCC(C)CC2)cc1 (stereo not drawn),88*,0,4,/,/
CCOC(=O)c1c(C)[nH]c(N=Nc2cccc(C)c2)c1C,9,20,73*,1.9,0.39
COc1cc(OC)cc(C(=O)N2CCN(Cc3ccccc3C(F)(F)F)CC2)c1,11,11,27,/,-1.5
O=C(NNc1ccccc1)C(=O)NNS(=O)(=O)c1ccc(CCCl)cc1,/,-14,/,0.71,0.00011
Cc1ccc(C(=O)Nc2cccc(C(=O)O)c2)cc1S(=O)(=O)N1CCOCC1,0,16,-15,/,-0.079
COc1cc(C(=S)N2CCOCC2)cc(OC)c1O,/,-2,/,0.74,/
O=C(CN1CCN(Cc2ccc3c(c2)OCO3)CC1)Nc1ccc2c(c1)OCO2,92*,-25,16,-0.054,-0.64
Cc1ccc(S(=O)(=O)N2CCC(C(=O)NCc3ccncc3)CC2)cc1,0,5,1,/,/
CCOc1ccc(C(=O)NC(=S)Nc2ccccc2N2CCCCC2)cc1[N+](=O)[O-],95*,16,-8,1.7,-0.15
CCN1CCN(C(c2ccccc2F)c2nnnn2Cc2ccc3c(c2)OCO3)CC1 (stereo not drawn),4,3,26,/,-2.2*
CCC(C)(C)c1nnc(NC(=O)c2cccc([N+](=O)[O-])c2)s1,-2,26,22,-0.088,0.15
CC(CCc1ccccc1)NC(=O)CSc1nccc(=O)[nH]1 (stereo not drawn),-5,-22,7,-1.6,-0.69
COc1ccc(-c2cc(C(=O)NCCCn3ccnc3)no2)cc1OC,61*,-16,-8,/,-1.1
CCNc1ccc2noc3c2c1C(=O)c1ccccc1-3,9,-6,46,-1.3,/
CCN(CCNC(=O)C1CCN(S(=O)(=O)c2c(C)noc2C)CC1)c1ccccc1,98*,15,2,0.21,0.00017
CN(C)c1ccc(/C=C2\C(=O)N(c3ccc([N+](=O)[O-])cc3)N=C2N2CCOCC2)cc1,80*,/,/,0.33,/
Cc1ccc(NC(=S)NCCC(c2ccccc2)c2ccccc2)c(C)c1,66*,6,65*,0.47,/
CCOc1ccc(Nc2nc(NCC3CCCO3)c3ccccc3n2)cc1 (stereo not drawn),101*,-29,57,/,-2.7
Oc1ccc(N2CCN(c3ncnc4sc(-c5ccccc5)cc34)CC2)cc1,62*,-77,43,-0.16,0.78
SMILES,Lmaj promast,m-calpain inh,WT yeast gro inh,Cl transport mod,ROMK primary
CC(C#N)(Nc1ccc(Cl)cc1)c1cccnc1 (stereo not drawn),70*,20,6,-0.96,-0.89
CCCCC(c1nnnn1CC1CCCO1)N1CCN(c2ccccc2)CC1 (stereo not drawn),-2,0,-1,-0.65,-0.49
O=[N+]([O-])c1cc(-c2nc3nc4ccccc4nc3n2CCc2ccccc2)cc([N+](=O)[O-])c1,61*,-4,3,0.12,0.34
CNC(=S)N(CCc1ccc(S(N)(=O)=O)cc1)C1CC(=O)N(c2ccccc2F)C1=O (stereo not drawn),-7,-4,-11,/,/
Cc1ccc(O)c(NC(=S)NC(=O)C(C)C)c1,/,4,/,0.038,/
O=C(COc1cccc(Br)c1)N/N=C1\CCSC1,-8,-15,-3,-0.62,-0.9
O=C(/C=C/c1ccccc1)N1CCN(Cc2nc3ccccc3c(=O)[nH]2)CC1,-2,1,26,0.0055,/
O=[N+]([O-])c1cc(S(=O)(=O)N2CCCC2)ccc1NCCc1ccccc1,58*,35,-21,-0.9,-0.26
O=C(Nc1cccc(C(F)(F)F)c1)C(Sc1cccc[n+]1[O-])c1ccccc1 (stereo not drawn),-3,-15,-10,0.32,0.032
CCOc1cc(CNc2ccc(N3CCCC3)cc2)cc(Cl)c1OC,8,12,15,0.96,1.1
CCOC(=O)C1(Cc2cccc(F)c2)CCN(Cc2cn(CC)nc2C)CC1,71*,29,4,-0.69,-0.86
O=C(Cn1c(C(=O)NCC2CCCO2)cc2sccc21)c1ccccc1 (stereo not drawn),8,-9,-20,-0.27,/
CC(C)NC(=O)c1ccccc1NC(=O)C1COc2ccccc2O1 (stereo not drawn),55*,12,2,0.53,-0.14
CN1[C@@H](CC(=O)c2ccccc2)CCC[C@H]1C[C@H](O)c1ccccc1,88*,13,-4,0.49,/
c1ccc(C(c2ccccc2)c2noc(CN3CCN(CC4CC4)CC3)n2)cc1,55*,-28,-8,0.4,-0.15
O=C(C1CCCN(Cc2nc(-c3cccs3)no2)C1)N1CCOCC1 (stereo not drawn),-7,-51,-10,-0.033,0.6
CCCCNC(=O)c1ccc(N2CCC3(CC2)OCCO3)c([N+](=O)[O-])c1,59*,-6,-4,3.1,0.04
COc1ccc(/C=C2\N=C(SC)N(C)C2=O)cc1,-3,7,3,-0.18,/
COCCn1nnnc1C(c1ccccc1OC)N1CCc2ccccc2C1 (stereo not drawn),85*,/,/,-0.043,-0.63
Cc1cc(N2CCCCCC2)nc2ccccc12,91*,-32,-7,0.0015,/
C/C(=N\NC(=O)C(=O)Nc1cccc(Cl)c1C)c1ccncc1,69*,16,-9,0.027,0.89
Oc1cccc(Nc2nc(O)c(/C=C3\C=Nc4ccccc43)s2)c1,/,11,/,-0.16,/
COc1ccccc1C(=O)Nc1ccc(C(=O)c2ccccc2)cc1,4,67*,24,-0.39,0.36
CNC(=O)CC1C(=O)N(C)C(=S)N1NC(=O)c1ccc(Cl)cc1 (stereo not drawn),-6,-3,1,-0.37,/
COC(=O)c1ccc2c(c1)C(C)(C)C(/C=C/c1ccc(O)cc1)=[N+]2C,101*,i,33,0.62,/
CSc1ccc(/C=N/NC(=O)c2ccc(O)cc2)cc1,96*,-21,13,-2.9,/
CCCCOc1ncnc2c1[nH]c1ccc(OCC)cc12,12,-27,47,0.2,/
Fc1ccccc1-c1nc(NCCCN2CCOCC2)c2ccccc2n1,43,-6,-2,-0.39,-1.3
Cc1ccc2c(c1)COc1c3ccc(C(=O)N4CCOCC4)cc3nn1-2,/,-152,/,-0.6,/
COc1ccc(C(=O)NC(=S)Nc2cc(C)ccn2)cc1[N+](=O)[O-],62*,27,3,0.28,-0.5

# Screening data (PubChem)
